Format in all cases: functional
In experiment [1] the target is Solute carrier family 2, facilitated glucose transporter member 1 (Homo sapiens) (UniProt P11166). Briefly: ST_JUDE_LEISH: Cytotoxicity at 2uM final concentration against transgenic Leishmania Mexicana promastigotes LmGLUT1 that are glucose transport deficient and complemented with the human glucose transporter GLUT1. Activity is measured by DNA content using SYBR green in vitro.

In experiment [2] the target is Hexose transporter 1 (Plasmodium falciparum) (UniProt O97467). As to the kind of experiment: ST_JUDE_LEISH: Cytotoxicity at 2uM final concentration against transgenic Leishmania Mexicana promastigotes LmPfHT that are glucose transport deficient and complemented with the Plasmodium falciparum hexose transporter. Activity is measured by DNA content using SYBR green in vitro.

The target in experiment [3] is Glucose transporter (Leishmania mexicana) (UniProt O61059). As to the kind of experiment: ST_JUDE_LEISH: Cytotoxicity at 2uM final concentration against transgenic Leishmania Mexicana promastigotes LmGT2 that are glucose transport deficient and complemented with the L. Mexicana glucose transporter 2. Activity is measured by DNA content using SYBR green in vitro.

Chain of Solute carrier family 2, facilitated glucose transporter member 1 (Homo sapiens) (P11166 whole entry): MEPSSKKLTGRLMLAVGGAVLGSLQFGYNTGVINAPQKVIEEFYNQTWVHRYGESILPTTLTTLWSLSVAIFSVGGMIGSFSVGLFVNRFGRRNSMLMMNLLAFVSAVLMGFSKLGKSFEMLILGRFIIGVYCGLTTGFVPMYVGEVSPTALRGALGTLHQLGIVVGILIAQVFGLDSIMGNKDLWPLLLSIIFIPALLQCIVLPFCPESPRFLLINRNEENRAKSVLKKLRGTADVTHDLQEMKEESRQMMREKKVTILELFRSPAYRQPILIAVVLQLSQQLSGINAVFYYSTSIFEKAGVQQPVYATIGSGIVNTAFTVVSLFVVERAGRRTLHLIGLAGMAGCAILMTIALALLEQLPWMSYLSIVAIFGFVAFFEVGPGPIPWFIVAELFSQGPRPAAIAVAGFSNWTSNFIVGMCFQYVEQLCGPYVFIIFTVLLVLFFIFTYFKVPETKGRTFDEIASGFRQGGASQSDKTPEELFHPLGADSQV

Regarding `Fc1cccc(COc2ccc(Nc3ncnc4sc(C#C[C@H]5CC[C@H](CNCC(F)(F)F)N5)cc34)cc2Cl)c1`, the inhibition in experiment [1] turned out to be 1.63%; in experiment [2] it was 1.52%; in experiment [3], 1.3%.

For `CCN(CC)CCN(Cc1ccc(-c2ccc(C#N)cc2)cc1)C(=O)Cn1c(CCc2cccc(F)c2F)nc(=O)c2ccccc21`, the inhibition is 2.37% in experiment [1], 0.54% in experiment [2] and 3% in experiment [3].

Take `Cc1ccc2cc(NCCCCCCCCON3C(N)=NC(N)=NC34CCCCC4)ccc2n1`: the inhibition in experiment [1] was determined as 8.51%; in experiment [2], 8.23%; in experiment [3], 9.59%.

In the case of `NC1CCN(c2nc(NCCCc3ccc(O)cc3)nc(NCc3ccccc3-c3ccccc3)n2)CC1`, the inhibition in experiment [1] stood at 0.77%; in experiment [2] it was 0.01%; in experiment [3] it was 1.09%.

`Cc1cccc2nc(-c3cccc(-c4ccc(C(=O)N5CCCCC5C(C)O)cc4)c3)[nH]c12` (stereo not given): the values for the inhibition in experiment [1], in experiment [2] and in experiment [3] were 4.05%, 4.66% and 5.64%, respectively.

Take `CCOc1ccc2c(=NN=Cc3cccc(Cl)c3)cc(C)[nH]c2c1`: the inhibition stood at 8.03% in experiment [1], 6.27% in experiment [2] and 16% in experiment [3].

With `CC(C)Nc1cc(C(=O)N[C@@H](Cc2ccccc2)[C@H](O)CNC(C)(C)c2cccc(C(F)(F)F)c2)cc(N2CCCCS2(=O)=O)c1`, the inhibition in experiment [1] is 1.42%; in experiment [2] it was 2.46%; in experiment [3], 0.9%.

For `N#Cc1ccc2c(c1)CCN(CCC1CCC(NC(=O)c3cc4cccc([N+](=O)[O-])c4[nH]3)CC1)C2` (stereo not given), the inhibition amounted to 10.1% in experiment [1], 10.8% in experiment [2] and 9.97% in experiment [3].

For the compound `C[C@H](Cc1ccc(OCCNC[C@H](O)c2cccc(Cl)c2)cc1)NC[C@H](O)c1ccc(Cl)c(Cl)c1`, the values for the inhibition in experiment [1], in experiment [2] and in experiment [3] were 2.67%, 1.89% and 3.19%, respectively.

On to `O=C(Nc1cccc(-c2cccc(-c3nc4cc(F)ccc4[nH]3)c2)c1)Nc1ccc(F)c(F)c1F`, for which the values for the inhibition in experiment [1], in experiment [2] and in experiment [3] were 7.82%, 7.26% and 7.83%, respectively.

Take `CCC(=O)c1ccc(-c2ccc(=O)n(CC(=O)N(CCN(CC)CC)Cc3ccc(-c4ccc(C(F)(F)F)cc4)cc3)n2)cc1`: the results for the inhibition in experiment [1], in experiment [2] and in experiment [3] were 0.37%, 1.05% and -1.47%, respectively.

As for `c1ccc(CN2CCN(c3cc(-c4cncc(-c5ccccc5)c4)nc(-c4ccccc4)n3)CC2)cc1`, the figures for the inhibition in experiment [1], in experiment [2] and in experiment [3] were 1.99%, 2.26% and 1.99%, respectively.

Consider `Cc1ccc(O)c(C(=O)c2cc(C(=O)Nc3ccccc3C)c(=O)n(-c3ccccc3C)c2)c1`, for which the results for the inhibition in experiment [1], in experiment [2] and in experiment [3] were 4.62%, 3.71% and 1.81%, respectively.

With `CCN(CC(C)O)C(=O)c1ccc(-c2cccc(-c3nc4cccc(C)c4[nH]3)c2)cc1` (stereo not given), the values for the inhibition in experiment [1], in experiment [2] and in experiment [3] were 0.34%, 1.63% and 0.11%, respectively.

For `CC(C)(C)Oc1ccc(NC(=O)c2ccccc2O)cc1`, the inhibition in experiment [1] stood at 6.73%; in experiment [2] it was 5.36%; in experiment [3] it was 4.28%.

With `Cc1nc2ccccc2c(O)c1-c1ccc(Cl)cc1`, the results for the inhibition in experiment [1], in experiment [2] and in experiment [3] were 1.42%, -1.38% and -1.04%, respectively.

As for `FC(F)(F)c1cnc(Sc2nnc(-c3ccco3)o2)c(Cl)c1`, the figures for the inhibition in experiment [1], in experiment [2] and in experiment [3] were 17.1%, 12.9% and 11.8%, respectively.

Regarding `Cc1cc(Cl)ccc1NC(=O)NCCCCCN1CCC(c2c[nH]c3ccccc23)CC1`, the inhibition was 11.4% in experiment [1], 14.9% in experiment [2] and 10.4% in experiment [3].

On to `Cc1cc(C(=O)CN2C(=O)NC(C)(c3ccc4ccccc4c3)C2=O)c(C)n1Cc1ccco1` (stereo not given), for which the inhibition in experiment [1] is -0.27%; in experiment [2], -1.11%; in experiment [3] it was -4.18%.

In the case of `COc1cc2nc(NCCc3ccccc3)nc(NCc3cc(C)no3)c2cc1OC`, the inhibition was 4.85% in experiment [1], 4.61% in experiment [2] and 2.42% in experiment [3].

For `CC(CC1CCCCC1)NCc1ccccc1OCCC(=O)N1CCCC1C(N)=O` (stereo not given), the values for the inhibition in experiment [1], in experiment [2] and in experiment [3] were 3.79%, 3.8% and 0.2%, respectively.

Turning to `CC(Nc1ccnc2cc(Cl)ccc12)c1ccc(S(N)(=O)=O)cc1` (stereo not given), the results for the inhibition in experiment [1], in experiment [2] and in experiment [3] were -1.53%, 1.3% and 2.92%, respectively.

As to `CN(CCN)Cc1ccc(-c2ccc(-c3nc4cc(F)ccc4[nH]3)s2)cc1`, the inhibition is -0.54% in experiment [1], 0.42% in experiment [2] and -1.71% in experiment [3].

For the compound `Cc1cc(NCCC(=O)NCCc2ccccc2)nc(NCCc2ccc(F)cc2)n1`, the values for the inhibition in experiment [1], in experiment [2] and in experiment [3] were 2.76%, 3.87% and 2.22%, respectively.

`COc1ccc(-c2ccc(NC(=O)c3ccc(F)cc3)cc2)cc1CNC(C)C`: the inhibition came to 0.84% in experiment [1], 1.24% in experiment [2] and 4.68% in experiment [3].

Take `CC(C)c1ccc(CN2CCC(CNC(=O)c3cc(-c4cccc(Cl)c4)cs3)C2)cc1` (stereo not given): the inhibition is 1.24% in experiment [1], 3.19% in experiment [2] and -0.24% in experiment [3].

As for `CCN(CC)CCCCOc1ccc2c(c1)C(=O)c1cc(OCCCCN(CC)CC)ccc1-2`, the inhibition in experiment [1] is 10.2%; in experiment [2], 4.61%; in experiment [3] it was 0.2%.

As for `O=S(=O)(Nc1ccc(CCN2CCCCC2CCN2CCCC2)cc1)c1cccc2cccnc12` (stereo not given), the inhibition came out at 1.48% in experiment [1], 1.12% in experiment [2] and 2.15% in experiment [3].

`COc1ccc(CCc2ccc(-c3c(C)[nH]c(C)c(Cl)c3=O)cc2)cc1`: the values for the inhibition in experiment [1], in experiment [2] and in experiment [3] were 2.55%, 3.51% and 1.05%, respectively.

Consider `Cc1cccc(C(O)CNc2ccnc(Nc3cccc(-c4csc(C)n4)c3)n2)c1` (stereo not given), for which the values for the inhibition in experiment [1], in experiment [2] and in experiment [3] were 3.68%, 4.04% and 2.54%, respectively.

Turning to `COc1cc(C2CCN(CCCCNC(=O)c3ccc(NC(=O)c4cc(C(F)(F)F)cc(C(F)(F)F)c4)cc3)CC2)ccc1OC(C)C`, the inhibition in experiment [1] is 1.12%; in experiment [2] it was 0.93%; in experiment [3], 1.71%.

Take `Cc1cc(C)nc(-n2[nH]c(C)c(Cc3ccc(C(C)(C)C)cc3)c2=O)n1`: the inhibition in experiment [1] was found to be 4.87%; in experiment [2], 5.45%; in experiment [3], 2.9%.

With `Nn1c(=O)oc2ccc(Cl)cc2c1=O`, the inhibition in experiment [1] was 4.15%; in experiment [2], 10.4%; in experiment [3], 10%.

On to `O=C(NC1CC1)c1cnc(N2CCN(Cc3c(F)cccc3Cl)CC2)c(Cl)c1`, for which the inhibition was 12% in experiment [1], 1.02% in experiment [2] and -3.18% in experiment [3].

Regarding `N#Cc1c(N2CCCCCC2)nc(N)c2c(N)nc3c(c12)CC(=O)N3c1ccc(F)cc1`, the inhibition amounted to 2.61% in experiment [1], 1.65% in experiment [2] and 2.89% in experiment [3].

These data come from ChEMBL document CHEMBL3433997, “St. Jude Leishmania screening dataset” (2016).
